Source: PubChem BioAssay (National Center for Advancing Translational Sciences (NCATS))
HepG2 tox-1: HepG2 cytotoxicity, counter-screen for TGF-b inhibitors | HepG2 CAGA-GFP viability, ATP luminescence, 18 h | 410,000 tested, 0.76% active | AID 588856 | Potency, µM (doses to about 46.1 µM), for inactives: at the top dose activity change, negative = cytotoxicity, most hits filed as cytotoxic; note: potency is the fitted concentration of half-maximal effect
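HepG2 CAGA-GFP cells (1000/well, DMEM with 1% FBS) received compound, then TGF-beta at 500 pg/mL final, and were incubated 18 hours at 37 degrees C. Viability was read by CellTiter-Glo luminescence. Media-only wells were set as complete cell-killing and DMSO as no toxicity.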
D3 antag: antagonists of human D3 dopamine receptor | P35462 | D3R cells, DiscoveRx beta-arrestin luminescence, antagonist mode; hits give low values | max response, negative = inhibition, % | 360,000 tested, 2.5% active | AID 652054; in the data active = max response below about -50%; inconclusive = no clear call, values can overlap the other calls; note: % is set by controls: 0 for no effect and ±100 for the full control effect
Target sequence (P35462 whole entry, looked up): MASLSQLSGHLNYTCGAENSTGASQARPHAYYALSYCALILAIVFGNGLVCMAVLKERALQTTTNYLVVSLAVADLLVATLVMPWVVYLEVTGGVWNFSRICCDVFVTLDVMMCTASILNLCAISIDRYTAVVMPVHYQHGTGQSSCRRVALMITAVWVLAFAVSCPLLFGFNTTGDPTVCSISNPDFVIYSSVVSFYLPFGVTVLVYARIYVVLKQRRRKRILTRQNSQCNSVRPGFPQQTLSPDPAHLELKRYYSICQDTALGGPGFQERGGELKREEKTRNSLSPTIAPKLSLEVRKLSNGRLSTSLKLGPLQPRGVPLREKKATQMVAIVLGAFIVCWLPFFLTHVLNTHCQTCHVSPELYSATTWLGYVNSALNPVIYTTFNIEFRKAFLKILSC
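Cells plated overnight at 1500 cells/well, then exposed to library compounds with dopamine controls for 90 minutes at 37 degrees C. DiscoveRx reagent added for 30–60 minutes at room temperature; luminescence read, quantitative HTS format.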
DRD3 agonist: agonists of human D3 dopamine receptor; P35462; D3R DiscoveRx beta-arrestin cells, luminescence, 90 min; max activation, %; 410,000 tested, 0.58% active; in the data active = max activation above about 30%; note: 0% is about no effect
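Cells at 1500/well, incubated overnight, then treated with pinned compounds (dopamine as control) for 90 min at 37 degrees C. DiscoveRx reagent added for 30 - 60 minutes at room temperature; luminescence read.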
ATXN viability: viability counter-screen for ATXN expression inhibitors | S2 cells (HEK-293 line with an ATXN2-luciferase reporter) viability, CellTiter-Fluor protease fluorescence, 24 h | Potency, µM (highest dose often 56.7 µM), hits mostly cytotoxic | 400,000 tested, 0.49% active; note: potency is the fitted concentration of half-maximal effect; nearly all actives have a fitted effect of over 40% in size
ATXN2 expr inh: reduces ATXN2 reporter expression in HEK-293 cells. 360,000 tested, 0.72% active. HEK-293 ATXN2-luciferase reporter, luminescence, 24 h. Potency, µM (highest dose often 57 µM), for inactives: at the top dose activity change, negative = inhibition, hits mostly inhibitors; note: potency is the fitted concentration of half-maximal effect; % is set by controls: 0 for no effect and ±100 for the full control effect; nearly all actives have a fitted effect of over 55% in size
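ATXN2-luciferase reporter cells (luciferase flanked by upstream and downstream ATXN2 gene portions) were treated 24 h at 37 °C with compounds at up to 57 uM. SteadyGlo luminescence gave expression; GF-AFC fluorescence gave viability.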
TGFb SMAD3 inh: TGF-b pathway inhibition | Potency, µM (highest dose often 46.1 µM), for the others: top-dose activity, negative = inhibition, most hits filed as inhibitors | HepG2 CAGA-GFP TGF-b/SMAD3 reporter, GFP fluorescence, 18 h; TGF-beta stimulated, 500 pg/mL final | 410,000 tested, 1.2% active; note: potency is the fitted concentration of half-maximal effect; % is set by controls: 0 for no effect and ±100 for the full control effect; nearly all actives have a fitted effect of over 65% in size
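First, reporter cells (HEPG2 CAGA-GFP) rested 2 h at 37 degrees C. Next, compounds were pinned in and TGF-beta added to 500 pg/mL final. After 18 h, GFP was imaged per cell and summed per well.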
TGFb confirm: confirmation of TGF-b signaling inhibitors in HepG2 reporter cells; shares compounds with TGFb SMAD3 inh; HepG2 CAGA-GFP TGF-b reporter, GFP fluorescence, 18 h; cells stimulated with TGF-beta, 500 pg/mL; Potency, µM (top dose mostly 46.1 µM), inactives show at the top dose activity, negative = inhibition, actives largely listed as inhibitors; 1,600 tested, 63% active; note: potency is the fitted concentration of half-maximal effect; % is set by controls: 0 for no effect and ±100 for the full control effect; nearly all actives have a fitted effect of over 65% in size
HepG2 tox-2: toxic to HepG2 cells in TGF-b counterscreen; shares compounds with TGFb SMAD3 inh; HepG2 CAGA-GFP viability, ATP luminescence, 18 h; cells stimulated with TGF-beta, 500 pg/mL; Potency, µM (highest dose often 46.1 µM), without a hit: at the highest dose activity, negative = cytotoxicity, usual class: inhibitors; 1,600 tested, 27% active; AID 720535; note: potency is the fitted concentration of half-maximal effect; % is set by controls: 0 for no effect and ±100 for the full control effect; nearly all actives have a fitted effect of over 70% in size
TGFb CCL64 inh: orthogonal confirmation of TGF-b inhibitors in CCL64 cells. CCL64 CAGA-GFP reporter, TGF-b stimulated, GFP fluorescence, 18 h. shares compounds with TGFb SMAD3 inh. 1,600 tested, 41% active. Potency, µM (doses to about 46.1 µM), for the others: top-dose activity, negative = inhibition, most hits filed as inhibitors; note: potency is the fitted concentration of half-maximal effect; nearly all actives have a fitted effect of over 65% in size
TGFb COP inh: TGF-b inhibition validated with COP promoter | shares compounds with TGFb SMAD3 inh | HepG2 COP-GFP TGF-b reporter, GFP fluorescence, 18 h; cells stimulated by added recombinant TGF-beta | Potency, µM (top dose mostly 46.1 µM), inactives show at the highest dose activity, negative = inhibition, most hits filed as inhibitors | 1,600 tested, 3% active; note: potency is the fitted concentration of half-maximal effect; nearly all actives have a fitted effect of over 70% in size
The depositor's hits bear a star. Hits are enriched below; roughly 4.7% of the tested compounds scored in any of these assays. Unless noted, calls come from the whole dose curve; as a rule, active = well fitted curve in the direction sought with a large enough effect; inconclusive = small, poorly fitted or top-dose-only effect, or another doubt; inactive = no such curve, though single readings can be large; an effect the other way counts as inactive or inconclusive.

For CCCc1[nH]nc2c1C(c1ccc(O)c(OC)c1)C(C#N)=C(N)O2 (centres undefined) the results were HepG2 tox-1 -32%, D3 antag 3, DRD3 agonist 4, ATXN viability inconclusive, ATXN2 expr inh -13% and TGFb SMAD3 inh -21%.
For Cc1ccc(S(=O)(=O)N2CCN(c3ccc(C(F)(F)F)cc3[N+](=O)[O-])CC2)cc1 the results were HepG2 tox-1 -24%, D3 antag 25, DRD3 agonist -15, ATXN viability inactive, ATXN2 expr inh -30% and TGFb SMAD3 inh inconclusive.
Screening CCOc1ccc(NC(=O)c2cn(-c3ccc(OCC)cc3)c(=O)c3cc(OC)c(OC)cc23)cc1 returned HepG2 tox-1 0%, D3 antag 15, DRD3 agonist 0, ATXN viability inactive, ATXN2 expr inh -1% and TGFb SMAD3 inh 0%.
`Cc1cc(C(=O)N/N=C/c2ccc3c(c2)OCO3)c(C)o1` gave HepG2 tox-1 -20%, D3 antag -1, DRD3 agonist -6, ATXN viability inactive, ATXN2 expr inh 4% and TGFb SMAD3 inh -2%.
`Cc1ccc(CNc2ccc(O)cc2)cc1` gave HepG2 tox-1 -103%, D3 antag -53*, DRD3 agonist 14, ATXN viability inactive, ATXN2 expr inh 7%, TGFb SMAD3 inh 10µM*, TGFb confirm 23µM*, HepG2 tox-2 inconclusive, TGFb CCL64 inh inconclusive and TGFb COP inh inconclusive.
CCc1ccc2nc(N(Cc3cccnc3)C(C)=O)sc2c1 was read as HepG2 tox-1 -8%, DRD3 agonist -10 and TGFb SMAD3 inh 12%.
CC(C)C(NS(C)(=O)=O)c1nnc2n1CCN(Cc1cccc3ncccc13)CC2 (centres undefined) was read as ATXN viability inactive.
Screening CCOC(=O)c1[nH]c2ccccc2c1NC(=O)c1ccc(OC)c(OC)c1 returned HepG2 tox-1 -33%, DRD3 agonist -6, ATXN viability inactive, ATXN2 expr inh -9% and TGFb SMAD3 inh -2%.
`COc1ccc(-c2c(C(F)(F)F)[nH]n3c(=O)cc(-c4ccccc4)nc23)cc1` gave HepG2 tox-1 -62%, D3 antag 13, DRD3 agonist 20, ATXN2 expr inh -4%, TGFb SMAD3 inh inconclusive, TGFb confirm 16µM*, HepG2 tox-2 16µM*, TGFb CCL64 inh 8.2µM* and TGFb COP inh 34%.
Screening Cc1ccccc1C1(CC(=O)N2CCCC(C)C2)CC(=O)N(Cc2cccnc2)C1=O (centres undefined) returned ATXN viability inactive.
`CC1CCCN(CCSc2ccc(Cl)cc2)C1` (centres undefined) gave HepG2 tox-1 -31%, D3 antag inconclusive, DRD3 agonist -13, ATXN viability inactive, ATXN2 expr inh -1% and TGFb SMAD3 inh 0%.
For C/C(CC(=O)Nc1ccc(Cl)c(C(F)(F)F)c1)=N\NC(=O)c1ccccc1O the results were HepG2 tox-1 -68%, D3 antag 36, DRD3 agonist 3, ATXN viability inactive, ATXN2 expr inh -21%, TGFb SMAD3 inh 16µM*, TGFb confirm inconclusive, HepG2 tox-2 inconclusive, TGFb CCL64 inh inconclusive and TGFb COP inh 102%.
C=CC1=C(C)C2=CC3=NC(=C(CC(=O)[O-])C4=NC(=C(C)C4=C([O-])[O-])C=c4[n-]c(c(C)c4CC)=CC1=N2)C(CCC(=O)[O-])C3C.[Cu+2].[Na+].[Na+].[Na+] (centres undefined) was read as DRD3 agonist -20.
`CC(C)[C@H]1COCCS(=O)(=O)N1Cc1ccccc1-c1cccc2c1oc1ccccc12` gave HepG2 tox-1 -15%, D3 antag 15, DRD3 agonist -15, ATXN viability inactive, ATXN2 expr inh -11%, TGFb SMAD3 inh inconclusive, TGFb confirm 9.2µM*, HepG2 tox-2 -8%, TGFb CCL64 inh -28% and TGFb COP inh -7%.
For Cc1cc(C)nc(/N=C(\N)Nc2ccc(CC(=O)OC(C)C)cc2)n1 the results were HepG2 tox-1 -25%, D3 antag 10, DRD3 agonist 16, ATXN viability inactive, ATXN2 expr inh -20%, TGFb SMAD3 inh 10µM*, TGFb confirm inconclusive, HepG2 tox-2 -29%, TGFb CCL64 inh inconclusive and TGFb COP inh 14%.
`O=C1CCCC(=O)C1C(=O)c1ccc(C(F)(F)F)cc1[N+](=O)[O-]` gave ATXN2 expr inh 11%.
